“And” between values parts separate entries of the source, which are not always exact repeats. Equal entries are not always repeated. Results filed as inconclusive are left out. The source holds several records for some structures; these can differ, active in one and inactive in another. The source made the active and inactive calls. Calls follow the shape of the dose curve; as a rule, active = well fitted curve in the direction sought with a large enough effect; inconclusive = small, poorly fitted or top-dose-only effect, or another doubt; inactive = no such curve, though single readings can be large; an effect the other way counts as inactive or inconclusive.
Experiments:
[1] = Viability qHTS for spleen associated tyrosine kinase inhibitor (SYKi) naive MV4-11 cells (AID 1963823); also: nearly all actives have a fitted effect of over 40% in size
Method in brief: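 Viability of MV4-11 AML cells lacking prior SYK inhibitor exposure is scored by CellTiter-Glo luminescence following 72 hr compound incubation at 37 C, 5% CO2, seeded at 500 cells per well.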

[2] = Viability qHTS for spleen associated tyrosine kinase inhibitor (SYKi) drug resistant MV4-11 cells (AID 1963824); also: nearly all actives have a fitted effect of over 35% in size
Method in brief: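 SYK inhibitor-resistant MV4-11 AML cells, 500 per well, added to predispensed compounds and incubated 72 hr at 37 C, 5% CO2. Viability measured by CellTiter-Glo luminescence after 10 min at room temperature.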

[3] = Quantitative highthroughput screen to assess conditional lethalithy of NOMO1 cells grown in RPMI1640 with untreated serum (RPMI+s) (AID 1963876); also: nearly all actives have a fitted effect of over 35% in size;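 as to Viability: 100% = DMSO wells and 0% = empty wells without cells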
Method in brief: (§1)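 Each medium arm—HPLM with 10% dialyzed FBS, or RPMI1640 with 5 mM glucose and 10% untreated or dialyzed FBS—was screened against an 11-point, 3-fold compound titration for 48 h at 37 °C, with CellTiter-Glo luminescence as endpoint.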

[4] = Quantitative highthroughput screen to assess conditional lethalithy of NOMO1 cells grown in Human Plasma-Like Medium with dialyzed fetal bovine serum (HPLM+ds) (AID 1963878); also: nearly all actives have a fitted effect of over 35% in size;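 as to Viability: 100% = DMSO wells and 0% = empty wells on each plate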
Method in brief: as §1

[5] = Quantitative highthroughput screen to assess conditional lethalithy of P12 Ichikawa cells grown in Human Plasma-Like Medium with dialyzed fetal bovine serum (HPLM+ds) (AID 1963879); conditions: Potency: viability; also: nearly all actives have a fitted effect of over 35% in size; as to Viability: series mostly up to about 46 µM
Method in brief: as §1

[6] = Quantitative highthroughput screen to assess conditional lethalithy of P12 Ichikawa cells grown in RPMI1640 with dialyzed fetal bovine serum (RPMI+ds) (AID 1963880); conditions: Potency: P12-Ichikawa viability; also: nearly all actives have a fitted effect of over 35% in size;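 as to Viability: 100% = DMSO wells and 0% = empty wells on each plate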
Method in brief: as §1

[7] = Quantitative highthroughput screen to assess conditional lethalithy of P12 Ichikawa cells grown in RPMI1640 with untreated serum (RPMI+s) (AID 1963881); conditions: Potency: viability; also: nearly all actives have a fitted effect of over 35% in size;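 as to Viability: series mostly up to about 46 µM; 100% = DMSO wells and 0% = empty wells without cells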
Method in brief: as §1

[8] = Quantitative highthroughput screen to assess conditional lethalithy of SEM cells grown in Human Plasma-Like Medium with dialyzed fetal bovine serum (HPLM+ds) (AID 1963882); also: nearly all actives have a fitted effect of over 35% in size; as to Viability: series mostly up to about 46 µM
Method in brief: as §1

[9] = Quantitative highthroughput screen to assess conditional lethalithy of SEM cells grown in RPMI1640 with unreated serum (RPMI+s) (AID 1963883); also: nearly all actives have a fitted effect of over 35% in size;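 as to Viability: 100% = DMSO wells and 0% = empty wells without cells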
Method in brief: as §1

[10] = Quantitative highthroughput screen to assess conditional lethalithy of SEM cells grown in RPMI1640 with dialyzed fetal bovine serum (RPMI+ds) (AID 1963884); also: nearly all actives have a fitted effect of over 35% in size;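 as to Viability: series mostly up to about 46 µM; 100% = DMSO control wells and 0% = empty wells without cells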
Method in brief: as §1

[11] = Cellular viability qHTS for adrenocortical cancer (ACC) cell line SW-13 (AID 1963989); conditions: SW-13 ACC cells viability, CellTiter-Glo, 48 h; activity (max response): stronger effect = lower value; also: nearly all actives have a fitted effect of over 65% in size;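 as to activity (max response): cells grown in serum-free medium with ITS supplement; % is scaled to controls: 0 for no effect and ±100 for the full control effect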
Method in brief: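 IC50 and maximal-response values come from four-parameter logistic fits of titration data. SW-13 cells in serum-free medium received compounds (up to 46 uM final) for 48 h before CellTiter-Glo luminescence.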

[12] = Cellular viability qHTS for adrenocortical cancer (ACC) cell line NCI-H295R (AID 1963990); also: nearly all actives have a fitted effect of over 60% in size
Method in brief: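 Adrenocortical carcinoma cells, suspended at 300 000 cells/mL in serum-free DMEM plus ITS, rested overnight before pin transfer of compound. After two days' incubation, ATP-dependent luminescence was recorded and curve-fitted.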
Potency is read from the fitted curve at half-maximal effect.

| SMILES | Potency [1] | Potency [2] | Potency [3] | Potency [4] | Potency [5] | Potency [6] | Potency [7] | Potency [8] | Potency [9] | Potency [10] | activity (max response) [11] | Potency [12] | Potency [11] |
| --- | --- | --- | --- | --- | --- | --- | --- | --- | --- | --- | --- | --- | --- |
| NC(=O)NO | inactive | inactive | 4690 nM (active) | 2960 nM (active) | 9350 nM (active) | 9350 nM (active) | 16600 nM (active) | 3720 nM (active) | 4180 nM (active) | 4180 nM (active) | 10.6% (inactive) and 4% (inactive) | inactive | – |
| COc1c(Cl)cc2c([nH]c3cnccc32)c1NC(=O)c1cccnc1C | 20.9 µM (active) | 18.6 µM (active) and 20.6 µM (active) | inactive | inactive | inactive | – | inactive | inactive | – | inactive | -4.78% (inactive) | inactive | – |
| Cc1cc(Nc2ncnc3ccc(-c4ccc(CNCCS(C)(=O)=O)o4)cc23)ccc1Oc1ccn2ncnc2c1 | 11.8 µM (active) | 11.6 µM (active) and 18.6 µM (active) | 935 nM (active) | 209 nM (active) | 209 nM (active) | 743 nM (active) | – | 590 nM (active) | 93.5 nM (active) | 332 nM (active) | – | inactive | – |
| CCC(=O)O[C@]1(C(=O)SCF)[C@H](C)C[C@H]2[C@@H]3C[C@H](F)C4=CC(=O)C=C[C@]4(C)[C@@]3(F)[C@@H](O)C[C@@]21C | 3.3 nM (active) and 8.3 nM (active) | 1.18 µM (active) | inactive | inactive | – | – | – | – | – | – | – | inactive | – |
| CN(C)CCCNC(=O)c1ccc(-c2cc(O)c3ncccc3c2)cc1 | 5.8 µM (active) | 5.17 µM (active) and 14.8 µM (active) | inactive | – | inactive | inactive | – | – | – | – | – | 12600 nM (active) | – |
| CCOc1cc(N2CCC(O)CC2)ccc1Nc1ncc2c(n1)N(C)c1ccccc1C(=O)N2C | 1.86 µM (active) | 1.03 µM (active) | 332 nM (active) | – | 2090 nM (active) | 3320 nM (active) | 2350 nM (active) | 20900 nM (active) | 16600 nM (active) | 16600 nM (active) | – | 10000 nM (active) | 15800 nM (active) |
| NC(N)=NC(=O)c1nc(Cl)c(N)nc1N | 5.39 µM (active) and 841 nM (active) | 12.1 µM (active) and 668 nM (active) | 935 nM (active) | – | 4690 nM (active) | 13200 nM (active) | 4690 nM (active) | inactive | inactive | inactive | -8.19% (inactive) and -7.03% (inactive) | – | – |
| O=C(NC[C@H](O)CO)c1ccncc1Nc1ccc(I)cc1F | 0.235 µM (active) | 0.166 µM (active) | 469 nM (active) | – | inactive | – | – | – | – | – | – | – | – |
| Cc1cn(-c2cc(NC(=O)c3ccc(C)c(Nc4nccc(-c5cccnc5)n4)c3)cc(C(F)(F)F)c2)cn1 | inactive and 2.35 µM (active) | inactive and 4.68 µM (active) | 935 nM (active) | – | 935 nM (active) | 1050 nM (active) | 1320 nM (active) | – | – | – | – | inactive | – |
| CC(=O)OCCN1C(=O)c2c(C)nc3ccc(S(=O)(=O)N4CCOCC4)cc3c2C1=O | inactive | inactive | 264 nM (active) | – | 2640 nM (active) | 3320 nM (active) | – | inactive | inactive | inactive | -3.53% (inactive) | inactive | – |
| NC[C@H](O)c1ccc(O)c(O)c1 | inactive | inactive | inactive | – | inactive | inactive | – | inactive | inactive | inactive | -12.7% (inactive) and 7.51% (inactive) | inactive | – |
| CCOc1ccc(Nc2nc(-c3c(C)nc4ccccn34)cs2)cc1 | 41.1 nM (active) and 33.2 nM (active) | 41.1 nM (active) and 29.5 nM (active) | 83.3 nM (active) | – | 46.9 nM (active) | – | 59 nM (active) | – | 46.9 nM (active) | 105 nM (active) | – | 708 nM (active) | – |
| CCOC(=O)C1=C(C)NC2=C(C(=O)CC(C)(C)C2)C1c1ccc(-c2ccccc2)cc1 (stereo not given) | 23.5 µM (active) | 18.4 µM (active) and 18.6 µM (active) | inactive | – | inactive | inactive | inactive | 18700 nM (active) | – | – | – | – | – |
